The assay deals with HL-60(TB) leukemia. Description: NCI-60 one-dose screen, 48 h (100 = growth as untreated, 0 = no growth, -100 = all killed). The note with it: 10 µM unless noted.

Where “and” joins values, the source holds several entries; their conditions need not be identical. Identical values can stand only once. About 83,000 compounds went through this panel and 20% of them were active in at least one assay; those are over-represented in the sample as a whole.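 A percent growth of 40 corresponds to 60% growth inhibition; 0 means no net growth; -100 means all cells died. Active threshold: below 10.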 Calls of active or inactive are those of the source.

Consider `C=CCN=c1sc2c(n1NC(=O)c1cc3ccc1CCc1ccc(cc1)CC3)C(=O)c1ccccc1C2=O`, for which the growth was -20.1% (active).
For the compound `O=c1oc2ccc(-c3ccc(F)cc3F)cc2c(=O)n1-c1ccc(Cl)c(C(F)(F)F)c1`, the growth was 1.69% (active).
The result for `CC(=O)C1CCC2C3CC=C4CC(SC(=N)N)CCC4(C)C3CCC12C` (centres undefined) reads -17.6% (active); that for `O=P(O)(O)OC1C(OP(=O)(O)O)C(OP(=O)(O)O)C(OP(=O)(O)O)C(OP(=O)(O)O)C1OP(=O)(O)O.[Cu+2]` (centres undefined), 92.6% (inactive); that for `N#Cc1c(-c2ccc(F)cc2)nc(N=Nc2c(O)[nH]c3ccc(Cl)cc23)nc1N1CCOCC1`, 73.3% (inactive).
With `CN(C)CCC(=O)c1ccc(Cl)cc1`, the growth was 113% (inactive) and 110% (inactive).
The value for `CCN(CC)c1ccc2c(c1)Oc1nc(N)c(C#N)c(N)c1C2Sc1ccc(SC)cc1` (centres undefined) was -31.7% (active); that for `O=S(=O)(NCCCNc1nccc(-c2c(-c3cccc(O)c3)nc3occn23)n1)c1ccc(F)cc1` was 72.3% (inactive).
The value for `O=C(c1ccccc1)C1CCC1` was 88.2% (inactive); that for `CN1CCN(c2ccc(NC(=O)c3nc4ccc5[nH]ncc5c4c4c3CCCC4)cc2C(F)(F)F)CC1` was 28% (inactive); that for `CCN1C(=O)N(CC)C2Nn3c(s/c(=C4\C(=O)N(C)c5ccccc54)c3=O)=NC21` (centres undefined) was 21.1% (inactive).
The result for `O=c1[nH]cc(Cl)cc1O` reads 75.9% (inactive); that for `CCOC(=O)C(C#N)Cc1ccccc1` (centres undefined), 104% (inactive); that for `COC1(OC)C2(Cl)C=C(c3ccccc3)C1(Cl)C(Cl)=C2Cl` (centres undefined), 83.7% (inactive).
As for `c1ccc(Nc2ccc(Nc3nc(-c4ccccc4)nc4ccccc34)cc2)cc1`, the growth is 87.1% (inactive).
As to `CC(C)(C)n1cc(-c2ccnc(NCCNS(=O)(=O)c3ccc(C(F)(F)F)cc3)c2)c(-c2cccc(O)c2)n1`, the growth was 29.3% (inactive).
The value for `Nc1ncnc2c1c(-c1ccc(Oc3ccccc3)cc1)nn2C[C@H]1SSC[C@@H]1O` was -22.5% (active); that for `CC1(C)CC[C@]2(C(=O)NCCNCCN)CC[C@]3(C)C(=CC[C@@H]4[C@@]5(C)CCC(=O)C(C)(C)[C@@H]5CC[C@]43C)[C@@H]2C1` was -52.9% (active); that for `CCOc1ccc2cc(-c3nn(CC4CCN(C)CC4)c4ncnc(N)c34)ccc2c1` was 96.7% (inactive) and 54.3% (inactive).
The result for `CC[C@@H](C(=O)[C@@H](C)[C@@H](O)[C@H](C)[C@@H]1O[C@@H]([C@@H](CC)C(=O)NCCc2ccc(F)cc2)CC[C@@H]1C)C1O[C@]2(C=CC(=O)[C@]3(CC[C@@](C)([C@H]4CC[C@](O)(CC)[C@H](C)O4)O3)O2)[C@H](C)C[C@@H]1C` (some centres undefined) reads 6.93% (active).
Turning to `N#Cc1c(-c2ccc(O)cc2)c2c(N)nn(-c3ccccc3)c2[nH]c1=O`, the growth was 102% (inactive).
The result for `CN1CCN(c2nc(-c3cccc4ccccc34)nc3sc4c(c23)CCCCCC4)CC1` reads 91.6% (inactive); that for `OCCCCCCNc1ncnc2cc(Cl)ccc12`, 88.9% (inactive); that for `CC(C)(C)[Si](C)(C)OC1[C@@H](COC(N)=O)O[C@@H](n2cnc3c(N)ncnc32)[C@H]1O[Si](C)(C)C(C)(C)C` (some centres undefined), -18% (active).
On to `CC(C)(C)c1cc(-c2nc3ccc(N4CCN(S(C)(=O)=O)CC4)cc3[nH]2)cc(C(C)(C)C)c1O`, for which the growth was 90.2% (inactive).
The result for `c1cc(CNCCNCc2ccncc2)ccn1` reads 75.8% (inactive); that for `O=C(CN1C(=O)S/C(=C\C(Cl)=C\c2ccccc2)C1=O)NCCc1ccc(O)cc1`, 3.33% (active).
The value for `COc1cc(-c2cc3ncccc3c3[nH]c(=O)c4cccnc4c23)cc(OC)c1OC` was -7.16% (active); that for `COc1ccccc1/C=C1\Oc2cc(OCCCN3CCCC3)ccc2C1=O` was 78.7% (inactive); that for `COc1cc2c(cc1OCCCCC(=O)Nc1ccc(-c3nc4ccccc4s3)cc1)N=C[C@@H]1CCCN1C2=O` was -47.2% (active).
The value for `O=C(/C(=C/c1ccc([N+](=O)[O-])cc1)SCc1ccc(Cl)cc1)c1ccc(F)cc1` was 59.5% (inactive); that for `CS(=O)(=O)OCC1NC(=O)C(COS(C)(=O)=O)NC1=O` (centres undefined) was 98% (inactive) and 106% (inactive); that for `Cn1c(=O)n(-c2ccc(C(C)(C)C#N)cc2)c2c3cc(-c4cnc5ccccc5c4)ccc3ncc21` was 10.3% (inactive) and -11.9% (active).
As to `COc1ccc(-c2csc(NC(=O)N3CCN(c4cc5c(cc4F)c(=O)c(C(=O)O)cn5C4CC4)CC3)n2)cc1`, the growth is -11.6% (active).
As to `Oc1ccc(CN2CCC(N3CCCCC3)CC2)c2cccnc12`, the growth is 28.2% (inactive).
The value for `O=c1cc(-c2ccccc2)oc2cc(OCc3cn(Cc4ccc(F)cc4)nn3)cc(OCc3cn(Cc4ccc(F)cc4)nn3)c12` was 98% (inactive).
The value for `O=C(Nc1cccnc1Nc1ccc(F)cc1)c1cn(Cc2cccc(Oc3ccccc3)c2)nn1` was 26.3% (inactive); that for `CCOC(=O)C1=C(NC)OCC1=O` was 91.7% (inactive); that for `C=C1C(=O)O[C@H]2[C@H]1CC/C(COC(=O)Nc1nc3ccccc3[nH]1)=C\CC[C@@]1(C)O[C@@H]21` was 5.13% (active).
The result for `CCCCNC(=O)CC1=C(C)/C(=C/c2[nH]c(-c3ccc[nH]3)cc2OC)N=C1C` reads 12.9% (inactive); that for `Nc1c(C(=O)Nc2cccc(Br)c2)sc2nc3c(cc12)C(O)CCC3` (centres undefined), -2.37% (active).
For `Cn1c(=O)cc(NC(=O)CN2CCN(c3cc4c(cc3F)c(=O)c(C(=O)O)cn4C3CC3)CC2)[nH]c1=O`, the growth was 98.2% (inactive).
The result for `COc1cc(/C=C/C(=O)Nc2cccnc2Nc2cc(OC)c(OC)c(OC)c2)cc(OC)c1OC` reads 89.1% (inactive); that for `CN1CCN(CC#CCn2c3c(c4ccccc42)C[C@]2(C)[C@H]4CC[C@@H]5[C@H]6[C@H]7OC(=O)[C@@]6(CCC7(C)C)CC[C@@]5(C)[C@]4(C)CC[C@H]2C3(C)C)CC1`, 66.3% (inactive); that for `COc1ccc(C(=O)/C=C/c2c[n+](=O)c3ccc(F)cc3n2[O-])cc1`, 83.3% (inactive).
The value for `COc1ccc2oc3c(C)c4c(c(C)c3c2c1)C(=O)N(Cc1ccccc1)C4=O` was 96.2% (inactive).
The result for `CC(=O)Nc1ccc(Sc2ccc(NC(C)=O)cc2)cc1` reads 73.1% (inactive).
Consider `c1ccc2c(c1)CCN(NCCN1CCCC1)C2`, for which the growth was 96.9% (inactive).
The value for `CCNCc1ccncc1` was 95.8% (inactive); that for `CN(C)CCCN1c2ccccc2Sc2ccc(Cl)cc21` was 107% (inactive) and 92.5% (inactive).
In the case of `Cc1cc(O)c(C2=NN(c3ccc(S(N)(=O)=O)cc3)C(c3ccc(Cl)cc3)C2)c(C)c1Cl` (centres undefined), the growth was 18.4% (inactive).
The value for `O=c1[nH]c(=O)n(C2OC(CO)C(O)C2O)cc1I` (centres undefined) was 77.5% (inactive) and 86.6% (inactive); that for `O=C1CC(c2cccc(-c3cccnc3)c2)=Nc2ccc(Br)cc2N1` was 41.6% (inactive); that for `COc1ccc(CNC(=O)COc2ccc(/C=N/Nc3nc4ccccc4s3)cc2)cc1` was 105% (inactive).
The value for `Cc1ccc2c(N/N=C\c3ccco3)cc(C)nc2n1` was -53.3% (active); that for `COCCn1c(-c2csc(-c3cn(C)c4ccc(OC)cc34)n2)cc2cccnc21` was 55.8% (inactive).
The result for `Cc1ccc(/C=C2\CN(C(=O)OC(C)(C)C)C/C(=C\c3ccc(C)cc3)C2=O)cc1` reads 41.9% (inactive); that for `COc1ccc2c(c1)C(C)Cc1c(ncnc1-n1c(C)nc3ccccc31)N2C` (centres undefined), 1.95% (active).
As to `CC(=O)c1cccc(OC(=O)c2ccccc2)c1`, the growth was 79.9% (inactive).
The value for `CCCCCCCC12Cc3ccccc3C1=Nc1c(c3ccccc3n1C)C2=O` (centres undefined) was 91.4% (inactive); that for `O=C(N/N=C/c1cccc(O)c1)c1ccc(C(F)(F)F)nc1Nc1cccc(C(F)(F)F)c1` was -30.4% (active).
The value for `CCNCCCn1c2c(c3ccc(F)cc3c1=O)C(=O)c1cc(OC)cnc1-2` was -25.5% (active); that for `CC1(/C=N/NC(N)=S)NC(=O)NC1=O` (centres undefined) was 86.8% (inactive); that for `CC(=O)Nc1ccc(O)cc1` was 88.3% (inactive) and 74.2% (inactive).
Take `COc1cc(/C=N/Nc2nc3c([nH]2)c(=O)n(C)c(=O)n3C)ccc1O`: the growth was 90.7% (inactive) and 103% (inactive).
With `Nc1c(C(=O)Nc2ccccc2)sc2nc3c(cc12)CCCCC3`, the growth is 10.4% (inactive).
The value for `NC(=S)c1c(N)n(C2OC(CO)C(O)C2O)c2ncnc(N)c12` (centres undefined) was -43.6% (active).
The value for `O=C(/C=C/c1ccc(Cl)cc1)c1ccc(Br)cc1` was 81.4% (inactive).
On to `CC(C)Cc1ccc(C(C)C(=O)NCc2ccc(Cn3c(=O)sn(CCCI)c3=O)cc2)cc1` (centres undefined), for which the growth is 74.9% (inactive) and -41.5% (active).
The result for `c1ccc2cc(C[n+]3ccn(Cc4ccc5ccccc5n4)c3)ccc2c1` reads -42.3% (active) and -25.4% (active); that for `O=C(Nc1ccc(-n2ccc3c(NC(=O)c4ccccc4)ncnc32)cc1)Nc1cccc(Cl)c1Cl`, 62.9% (inactive).
The value for `Clc1ccc2nc(Cl)c3ccccc3c2c1` was 92.3% (inactive); that for `O=C(N/N=C\c1cc(Cl)ccc1O)c1ccncc1` was 0% (active).
The result for `CCOC(=O)c1c(NC(=O)c2ccc(C(C)C)cc2)sc2c(CN(C)C)c(O)ccc12` reads -34.8% (active); that for `Cc1cc2c(C(C)C)c(O)c(O)c(C=NCCCCCCC(=O)O)c2c(O)c1-c1c(C)cc2c(C(C)C)c(O)c(O)c(C=NCCCCCCC(=O)O)c2c1O`, 28.9% (inactive).
On to `CCCCCCCCCCNCCSS(=O)(=O)O`, for which the growth was 79% (inactive).
The value for `COc1cc(/C=C/C(=O)C(C(=O)/C=C/c2ccc(OC(=O)CCNC34CC5CC(CC(C5)C3)C4)c(OC)c2)C(=O)CCNC23CC4CC(CC(C4)C2)C3)ccc1OC(=O)CCNC12CC3CC(CC(C3)C1)C2` (centres undefined) was -30.3% (active); that for `NC(=O)CSSCC(N)=O` was 9.36% (active); that for `O=C(O)c1cc(=O)[nH]c(=O)[nH]1` was 109% (inactive) and 106% (inactive).

Source of the values: PubChem BioAssay (NCI).
